According to PubChem BioAssay (NCATS):
Inconclusive results are not listed. Entries that show only a call come without a potency. The source made the active and inactive calls. Calls come from the whole dose curve.

Target: Estrogen receptor (Homo sapiens) (UniProt P03372)
Assay: qHTS assay for small molecule agonists of estrogen receptor alpha signaling (AID 588514); note: nearly all actives have a fitted effect of over 70% in size
Conditions: ER-alpha-UAS-bla HEK293, beta-lactamase ratio, 18 h; series mostly up to 76.8 µM
From the text: NIH Chemical Genomics Center [NCGC]
U.S. Environmental Protection Agency [EPA]
National Institutes of Environmental Health Sciences [NIEHS]
National Toxicology Program [NTP]
Estrogen receptor alpha (ER-alpha) is an important member of nuclear hormone receptors. ER-alpha plays important role in breast cancer as well as in other women's health issues. The majority of breast cancers is estrogen receptor (ER) positive and depends on estrogen for growth. There is also growing concern for some of environmental chemicals which may contribute the increasing the incidence of breast cancer. Therefore, it is important to understand the effect of environmental chemicals in ER-alpha signaling pathway.
NCGC Assay Protocol Summary
Using a beta-lactamase reporter-gene under control of the ER response element, a cell-based assay [ER-alpha-UAS-bla GripTiteTM cell-Based Assay from Invitrogen] was used to measure ER-alpha signaling pathway in agonist mode. ER-alpha-UAS-bla-GripTite HEK 293 cells were used with assay medium containing 2% charcoal/dextran treated FBS, 0.1 mM NEAA and 1 mM sodium pyruvate. Cells were cultured in this assay medium overnight in the flasks before the assay. The assay was performed in clear bottom black Greiner 1536-well plates. 17-beta-estradiol was used as a positive control in the screen. Library compounds were measured for their ability to either stimulate the reporter gene activity. Compounds were screened in a titration series in 1536-well format. […] Data was normalized relative to 17-beta-estradiol control (20 nM, 100%), and DMSO only wells (basal, 0%). Concentration-response titration points for each compound were fitted to the Hill equation yielding concentrations of half-maximal stimulation (EC50) and maximal response (efficacy) values.
qHTS protocol for ER-alpha beta-lactamase assay in agonist mode
[Step] [Parameter] [Value] [Description]
1. Reagent; 6 uL; 5000 cells/well
2. Incubation; 37 C for 4 hrs
4. Controls (17-beta-estradiol); 23 nL
- Dose response, start 1uM, 1:3 dilutions with duplicates
- Two columns with 20 and 0.5 nM (final) concentration.
5. Incubation; 37 C for 18 hrs
6. Detection reagent; 1 uL of CCF4-dye
7. Incubation; RT for 2 hrs
8. Detection; Fluorescence; Envision plate reader or Acumen plate reader

Estrogen receptor (Homo sapiens), sequence (P03372 whole entry, looked up): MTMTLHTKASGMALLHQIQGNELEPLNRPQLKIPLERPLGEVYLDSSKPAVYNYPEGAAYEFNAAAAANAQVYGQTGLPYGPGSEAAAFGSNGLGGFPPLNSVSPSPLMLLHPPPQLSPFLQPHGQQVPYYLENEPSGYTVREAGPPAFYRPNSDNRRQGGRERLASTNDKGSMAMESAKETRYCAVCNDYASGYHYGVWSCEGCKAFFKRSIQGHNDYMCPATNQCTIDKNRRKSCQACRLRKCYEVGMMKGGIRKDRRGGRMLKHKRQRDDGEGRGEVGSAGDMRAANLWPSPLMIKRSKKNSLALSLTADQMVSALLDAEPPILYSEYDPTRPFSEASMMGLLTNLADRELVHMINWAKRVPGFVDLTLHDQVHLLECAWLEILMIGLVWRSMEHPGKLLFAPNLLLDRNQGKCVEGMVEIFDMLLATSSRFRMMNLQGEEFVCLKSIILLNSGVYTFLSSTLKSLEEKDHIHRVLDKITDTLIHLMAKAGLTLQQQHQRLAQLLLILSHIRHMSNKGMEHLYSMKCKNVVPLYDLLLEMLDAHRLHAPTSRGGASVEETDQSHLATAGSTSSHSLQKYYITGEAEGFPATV

Row | Compound | Potency
1 | CCOP(=S)(OCC)SCCl | inactive
2 | CCOP(=S)(OCC)SCn1c(=O)oc2cc(Cl)ccc21 | inactive
3 | CCOP(=S)(OCC)Oc1ccc(S(C)=O)cc1 (stereo not given) | inactive
4 | COP(=S)(OC)Oc1ccc([N+](=O)[O-])c(C)c1 | inactive
5 | CC1(C)[C@H](C=C(Cl)Cl)[C@H]1C(=O)O[C@H](C#N)c1ccc(F)c(Oc2ccccc2)c1 | inactive
6 | CC(C)(c1ccccc1)c1cc(-n2nc3ccccc3n2)c(O)c(C(C)(C)c2ccccc2)c1 | inactive
7 | CCOP(=O)(O)C(N)=O | inactive
8 | CCOc1ccc(C(C)(C)COCc2cccc(Oc3ccccc3)c2)cc1 | inactive
9 | CNP(=O)(OC)Oc1ccc(C(C)(C)C)cc1Cl (stereo not given) | inactive
10 | COc1ccc(-c2ccccc2)cc1NNC(=O)OC(C)C | inactive
11 | c1cc2c3c(cccc3c1)CC2 | inactive
12 | Nc1nc(N)nc(Cl)n1 | inactive
13 | O=C(Nc1ccccc1)Nc1ccnc(Cl)c1 | inactive
14 | Clc1ccc(C2(Cn3cncn3)CC(Br)CO2)c(Cl)c1 (stereo not given) | inactive
15 | CCCCNC(=O)OCC#CI | inactive
16 | CCOP(OCC)OCC | inactive
17 | CCNc1nc(Cl)nc(NC(C)(C)C)n1 | inactive
18 | CCN(CC)C(=O)C(C)Oc1cccc2ccccc12 (stereo not given) | inactive
19 | CCOc1nc(F)cc2nc(S(=O)(=O)Nc3c(Cl)cccc3Cl)nn12 | inactive
20 | O=C1C=C2C(=CCOC2O)O1 (stereo not given) | inactive

Row | Compound | Potency
21 | CCCCN(CC)C(=O)SCCC | inactive
22 | CC(C)(C)N(NC(=O)c1ccc(Cl)cc1)C(=O)c1ccccc1 | inactive
23 | COP(=O)(OC)SCn1c(=O)oc2cc(Cl)cnc21 | inactive
24 | C=CCC1=C(C)[C@@H](OC(=O)[C@@H]2[C@@H](C=C(C)C)C2(C)C)CC1=O | inactive
25 | COC(=O)N(C(=O)N1COC2(C(=O)OC)Cc3cc(Cl)ccc3C2=N1)c1ccc(OC(F)(F)F)cc1 (stereo not given) | inactive
26 | CCSCCSP(=O)(OC)OC | inactive
27 | O=S(=O)(c1ccc(O)cc1)c1ccc(O)cc1 | 14.1 µM (active)
28 | Clc1ccc(-c2cc(Cl)c(Cl)cc2Cl)cc1Cl | inactive
29 | CNC(=O)Oc1cccc2c1OC(C)(C)C2O (stereo not given) | inactive
30 | CCOP(=S)(S)OCC | inactive
31 | C=CC(=O)OCCCCCC(C)C | inactive
32 | COc1cc(Cl)c(OC)cc1Cl | inactive
33 | CCCN(CC)CC1COC2(CCC(C(C)(C)C)CC2)O1 (stereo not given) | inactive
34 | CCOP(=S)(OCC)SCSP(=S)(OCC)OCC | inactive
35 | O=C(NC(=O)c1c(F)cccc1F)Nc1ccc(Cl)cc1 | inactive
36 | Cc1[nH]c(=O)n(C(C)(C)C)c(=O)c1Cl | inactive
37 | CCC[CH2][Sn]([CH2]CCC)([O]C(C)=O)[O]C(C)=O | 0.794 µM (active)
38 | CCOP(=O)(NC(C)C)Oc1ccc(S(C)=O)c(C)c1 (stereo not given) | inactive
39 | COC(=O)NS(=O)(=O)c1ccc(N)cc1 | inactive
40 | COC(=O)c1ccccc1S(=O)(=O)NC(=O)N(C)c1nc(C)nc(OC)n1 | inactive
